For one experiment, the system named is HEK293T. Description: qHTS assay to identify novel small-molecules to repurpose for Merkel cell carcinoma treatment (AID 1296009). Further: nearly all actives have a fitted effect of over 60% in size. Further: potency means the concentration at half of the fitted maximal effect. To be noted: MCC and control cell lines, CellTiter-Glo viability, 72 h; at 44.8 µM (top of the series) unless noted. The gist of the method: (§1)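 Dose-response viability screen; 72 hr exposure at 37 degree celsius; CellTiter-Glo added, 10 min room temperature, luminescence read; RLUs scaled between no-cell and DMSO wells.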
On the technique in general: qHTS replaces the single test concentration by a dilution series.

In another experiment the test system is MCC-13. Described as above. The note with it: MCC and control cell lines, CellTiter-Glo viability, 72 h; series mostly up to 46 µM. The gist of the method:
as §1
On the technique in general: In ATP-based viability assays light output follows the ATP content of the culture.

The next experiment has as its system MCC-26. The description is as above. To be noted: MCC and control cell lines, CellTiter-Glo viability, 72 h; series mostly up to 46 µM. The gist of the method: as §1
The test system of the next experiment is MKL-1. Described as above. To be noted: MCC and control cell lines, CellTiter-Glo viability, 72 h; series mostly up to 46 µM. The gist of the method:
as §1

The subject of another experiment is MKL-2. Described as above. The note with it: MCC and control cell lines, CellTiter-Glo viability, 72 h; series mostly up to 46 µM. In a few lines: as §1
The test system of the next experiment is NIH3T3. Described as above. The note with it: MCC and control cell lines, CellTiter-Glo viability, 72 h; at 44.8 µM (top of the series) unless noted. In a few lines:
as §1

The subject of the next experiment is UISO. Described as above. To be noted: MCC and control cell lines, CellTiter-Glo viability, 72 h; series mostly up to 46 µM. In a few lines: as §1
The test system of a further experiment is WaGa. Described as above. The note with it: MCC and control cell lines, CellTiter-Glo viability, 72 h; series mostly up to 46 µM. In a few lines:
as §1

A further experiment deals with C33A. Description: Primary qHTS to identify gynecologic anti-cancer compounds using libraries of approved drugs and bioactive compounds (AID 1345084). Further: nearly all actives have a fitted effect of over 55% in size. The note with it: Gynecologic cancer cell panel viability, ATPlite luminescence, 48 h; series mostly up to 57.5 µM. The gist of the method: (§2)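 ATP-based viability (ATPlite), 1,000 cells/well, 16 h pre-incubation, 48 h compound at 37 C, 5% CO2, 15 min RT before read.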

The subject of a further experiment is CAOV3. The description is as above. The note with it: Gynecologic cancer cell panel viability, ATPlite luminescence, 48 h; series mostly up to 57.5 µM. In a few lines: as §2

Results filed as inconclusive are left out. The source made the active and inactive calls. The call rests on the fitted dose curve; in most records, active means well fitted curve in the direction sought with a large enough effect; inconclusive means small, poorly fitted or top-dose-only effect, or another doubt; inactive means no such curve, though single readings can be large; an effect the other way counts as inactive or inconclusive.

In the case of `O=C(CO)[C@@H](O)[C@H](O)[C@@H](O)CO`, the outcome with HEK293T and in the experiment with NIH3T3 was inactive. In addition, the Potency result in the experiment with MCC-13, with MCC-26, with MKL-1, in the experiment on MKL-2, with UISO and in the experiment with WaGa was “inactive” in each case. The Potency entry in the experiment on C33A and with CAOV3 was “inactive” in each case.

In the case of `OC[C@]1(O)OC[C@@H](O)[C@H](O)[C@@H]1O`, the result in the experiment with HEK293T and in the experiment on NIH3T3 was inactive. The Potency entry in the experiment with MCC-13, in the experiment on MCC-26, with MKL-1, in the experiment with MKL-2, with UISO and in the experiment on WaGa was “inactive” in each case. The Potency result in the experiment on C33A and in the experiment with CAOV3 was “inactive” each time.

With `Cc1ccc(C(C)OC(=O)C2(C)CCC(C(=O)O)C2(C)C)cc1` (configuration not stated), the compound was called inactive in the experiment on HEK293T and in the experiment with NIH3T3. Further, the Potency entry in the experiment on MCC-13, in the experiment with MCC-26, in the experiment with MKL-1, in the experiment on MKL-2, in the experiment with UISO and in the experiment with WaGa was “inactive” in each case. Also, the Potency result in the experiment with C33A and in the experiment with CAOV3 was “inactive” throughout.

For the compound `CN(C)CCN1CCN(c2cccc(Cl)c2)C1=O`, the outcome with HEK293T and in the experiment with NIH3T3 was inactive. Besides, the Potency entry in the experiment with MCC-13, with MCC-26, with MKL-1, in the experiment on MKL-2, with UISO and in the experiment on WaGa was “inactive” each time. Moreover, the Potency result with C33A and with CAOV3 was “inactive” in each case.

For the compound `O=C1CC(c2ccc(Cl)cc2)CC(=O)N1`, in the experiment on HEK293T, the compound was classed as inactive. Further, the Potency entry with MCC-13, in the experiment with MCC-26, in the experiment with MKL-1, in the experiment on MKL-2, in the experiment with UISO and in the experiment with WaGa was “inactive” in each case. The Potency entry in the experiment on C33A is “inactive”.

In the case of `COc1cc(/C=C/C(N)=O)cc(OC)c1OC`, the outcome in the experiment with HEK293T and with NIH3T3 was inactive. In addition, the Potency result with MCC-13, with MCC-26, in the experiment with MKL-1, in the experiment with MKL-2, in the experiment on UISO and in the experiment on WaGa was “inactive” each time. Moreover, the Potency entry in the experiment with C33A is “inactive”.

Consider `O=C(Oc1ccccc1)c1ccccc1O`, for which the compound was classed as inactive in the experiment with HEK293T. For the same compound, the Potency result in the experiment on MCC-13, in the experiment on MCC-26, in the experiment with MKL-1, in the experiment on MKL-2, with UISO and in the experiment on WaGa was “inactive” each time. For the same compound, the Potency entry in the experiment on C33A and with CAOV3 was “inactive” each time.

Consider `O=c1[nH]c(=O)n([C@H]2O[C@H](CO)[C@@H](O)[C@@H]2O)cc1/C=C\Br`, for which the compound was called inactive with HEK293T. Further, the Potency result in the experiment on MCC-13, with MCC-26, with MKL-1, in the experiment with MKL-2, in the experiment with UISO and with WaGa was “inactive” each time. In addition, the Potency entry in the experiment with C33A is “inactive”.

With `O=C(C1CCCCC1)N1CC(=O)N2CCCc3ccccc3C2C1` (configuration not stated), the call in the experiment with HEK293T and with NIH3T3 was inactive. Also, the Potency entry in the experiment with MCC-13, in the experiment on MCC-26, in the experiment with MKL-1, in the experiment on MKL-2, in the experiment with UISO and in the experiment on WaGa was “inactive” throughout. The Potency entry in the experiment on C33A and in the experiment with CAOV3 was “inactive” throughout.

As to `CC(=O)O[C@@H]1CC2C3CCc4cc(OC(=O)c5ccccc5)ccc4C3CCC2(C)[C@H]1OC(C)=O` (some centres not stated), the call in the experiment with HEK293T was inactive. Also, the Potency result in the experiment with MCC-13, with MCC-26, in the experiment with MKL-1, in the experiment on MKL-2, in the experiment on UISO and with WaGa was “inactive” in each case. The Potency result in the experiment on C33A and with CAOV3 was “inactive” in each case.

As to `CC(CCc1ccc2c(c1)OCO2)NN` (configuration not stated), the compound was called inactive in the experiment on HEK293T and in the experiment on NIH3T3. In addition, the Potency entry in the experiment on MCC-13, in the experiment on MCC-26, in the experiment with MKL-1, with MKL-2, in the experiment on UISO and in the experiment on WaGa was “inactive” each time. The Potency result in the experiment with C33A and with CAOV3 was “inactive” each time.

Consider `COC(=O)CCCCC(CCSS/C(CCO)=C(\C)N(C=O)Cc1cnc(C)nc1N)SC(C)=O` (configuration not stated), for which the outcome in the experiment with HEK293T and in the experiment with NIH3T3 was inactive. Besides, the Potency entry in the experiment with MCC-13, in the experiment with MCC-26, in the experiment on MKL-1, in the experiment with MKL-2, in the experiment on UISO and in the experiment on WaGa was “inactive” throughout. Moreover, the Potency entry in the experiment with C33A and in the experiment on CAOV3 was “inactive” each time.

As for `COC(=O)c1cc(Cl)ccc1OC`, the compound was classed as inactive in the experiment with HEK293T and in the experiment with NIH3T3. Further, the Potency entry in the experiment on MCC-13, with MCC-26, in the experiment with MKL-1, in the experiment with MKL-2, in the experiment on UISO and in the experiment with WaGa was “inactive” each time. The Potency result with C33A was “inactive”.

In the case of `CCN(CC)CC(=O)Oc1ccc(NC(C)=O)cc1`, the compound was classed as inactive in the experiment on HEK293T and in the experiment with NIH3T3. The Potency entry with MCC-13, with MCC-26, in the experiment on MKL-1, in the experiment on MKL-2, in the experiment with UISO and in the experiment on WaGa was “inactive” each time. The Potency entry in the experiment on C33A and with CAOV3 was “inactive” throughout.

`Cc1cc(O)c(C)c(C)c1O`: the compound was classed as inactive in the experiment with HEK293T and in the experiment with NIH3T3. The Potency result in the experiment with MCC-13, with MCC-26, in the experiment on MKL-1, with MKL-2, in the experiment on WaGa and in the experiment on C33A was “inactive” in each case. Moreover, in the experiment on CAOV3, the Potency entry was “inactive”.

With `NS(=O)(=O)c1cc2c(cc1Cl)CN(C1CCCCC1)C2=O`, the result in the experiment on HEK293T was inactive. For the same compound, the Potency entry in the experiment on MCC-13, in the experiment on MCC-26, in the experiment on MKL-1, in the experiment on MKL-2, in the experiment on UISO and with WaGa was “inactive” each time. For the same compound, the Potency result in the experiment with C33A and in the experiment on CAOV3 was “inactive” in each case.

On to `O=C(CCCCC(=O)Nc1c(I)cc(I)c(C(=O)O)c1I)Nc1c(I)cc(I)c(C(=O)O)c1I`, for which the call in the experiment with HEK293T was inactive. The Potency entry with MCC-13, in the experiment on MCC-26, with MKL-1, in the experiment with MKL-2, in the experiment with UISO and with WaGa was “inactive” in each case. Besides, the Potency entry with C33A and with CAOV3 was “inactive” each time.

For `CCN1CCCC1CN` (configuration not stated), the outcome in the experiment on HEK293T was inactive. Further, the Potency entry in the experiment on MCC-13, in the experiment with MCC-26, in the experiment on MKL-1, with MKL-2, in the experiment with UISO and in the experiment with WaGa was “inactive” in each case. The Potency entry in the experiment with C33A and with CAOV3 was “inactive” in each case.

For `CC(=O)CC/C=C(\C)CC/C=C(\C)CC/C=C(\C)CCC=C(C)C`, the outcome in the experiment with HEK293T was inactive. Moreover, the Potency entry with MCC-13, in the experiment on MCC-26, in the experiment with MKL-1, in the experiment with MKL-2, in the experiment on UISO and with WaGa was “inactive” in each case. Moreover, the Potency result in the experiment with C33A and with CAOV3 was “inactive” in each case.

Consider `O=C(CCCCCCCCC#CI)Oc1ccccc1`, for which, in the experiment on HEK293T, the result was inactive. Also, the Potency result in the experiment with MCC-13, in the experiment with MCC-26, with UISO, with C33A and with CAOV3 was “inactive” in each case. For the same compound, the figures for the Potency in the experiment on MKL-1, with MKL-2 and in the experiment on WaGa were 13.3 µM (active), 9.44 µM (active) and 11.9 µM (active), respectively.

Turning to `CCC(=O)O[C@H]1[C@H](O[C@@H]2[C@@H](C)[C@H](O[C@H]3C[C@@](C)(OC)[C@@H](O)[C@H](C)O3)[C@@H](C)C(=O)O[C@H](CC)[C@@](C)(O)[C@H](O)[C@@H](C)C(=O)[C@H](C)C[C@@]2(C)O)O[C@H](C)C[C@@H]1N(C)C`, in the experiment on HEK293T, the result was inactive. Also, the Potency entry in the experiment on MCC-13, in the experiment with MCC-26, in the experiment on MKL-1, in the experiment on MKL-2, with UISO and in the experiment with WaGa was “inactive” in each case. Further, the Potency entry with C33A and with CAOV3 was “inactive” each time.

Consider `CCCCOCCOC(=O)c1cccnc1`, for which the outcome with HEK293T was inactive. Moreover, the Potency result in the experiment with MCC-13, in the experiment with MCC-26, in the experiment with MKL-1, in the experiment on MKL-2, with UISO and with WaGa was “inactive” in each case. Also, the Potency entry with C33A and with CAOV3 was “inactive” each time.

Take `Cc1ccc2ccc(Cl)cc2n1`: in the experiment on HEK293T, the result was inactive. Besides, the Potency entry with MCC-13, with MCC-26, with MKL-1, in the experiment on MKL-2, in the experiment with UISO and in the experiment on WaGa was “inactive” throughout. For the same compound, the Potency entry in the experiment with C33A and in the experiment on CAOV3 was “inactive” each time.

In the case of `CCN(CC)C(=O)C1CN2CCc3cc(OC)c(OC)cc3C2CC1OC(C)=O` (configuration not stated), the call with HEK293T was inactive. The Potency entry with MCC-13, in the experiment with MCC-26, in the experiment with MKL-1, with MKL-2, with UISO and in the experiment on WaGa was “inactive” throughout. The Potency result in the experiment on C33A and in the experiment with CAOV3 was “inactive” each time.

The values are drawn from PubChem BioAssay (NCATS).
